The results in this text go back to ChEMBL document CHEMBL1961873, “Compounds: GSK PKIS; Assays: Nanosyn kinase panel” (2012).

Structures are written as SMILES.

In assay [1] the target is CDK3/Cyclin E (Homo sapiens) (UniProt P24864+Q00526). The conditions noted are these: at 1 µM.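 Note: each figure is a mean percent inhibition of the CDK3/cyclin E complex.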
In assay [2] the target is Cyclin-dependent kinase 4 (Homo sapiens) (UniProt P11802). The conditions noted are these: at 0.1 µM.
Assay [3] has the same target. The conditions noted are these: at 1 µM.
Assay [4] deals with Cyclin-dependent kinase 5 (Homo sapiens) (UniProt Q00535). As to conditions: at 0.1 µM.
Cyclin-dependent kinase 5 (Homo sapiens), sequence (Q00535 whole entry, looked up): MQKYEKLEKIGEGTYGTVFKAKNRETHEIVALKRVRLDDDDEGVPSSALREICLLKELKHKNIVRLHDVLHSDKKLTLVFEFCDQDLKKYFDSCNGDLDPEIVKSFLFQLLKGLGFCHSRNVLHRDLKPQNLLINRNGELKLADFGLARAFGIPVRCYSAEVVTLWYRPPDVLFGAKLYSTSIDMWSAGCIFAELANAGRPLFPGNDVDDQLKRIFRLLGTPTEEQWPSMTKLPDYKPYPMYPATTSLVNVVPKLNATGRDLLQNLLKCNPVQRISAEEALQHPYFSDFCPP
The target is the same in assay [5]. The conditions noted are these: at 1 µM.
Assay [6] has as its target Cyclin-dependent kinase 6 (Homo sapiens) (UniProt Q00534). As to conditions: at 0.1 µM.
The target is the same in assay [7]. As to conditions: at 1 µM.
In assay [8] the target is Dual specificity protein kinase CLK2 (Homo sapiens) (UniProt P49760). As to conditions: at 0.1 µM.
Dual specificity protein kinase CLK2 (Homo sapiens), sequence (P49760 whole entry, looked up): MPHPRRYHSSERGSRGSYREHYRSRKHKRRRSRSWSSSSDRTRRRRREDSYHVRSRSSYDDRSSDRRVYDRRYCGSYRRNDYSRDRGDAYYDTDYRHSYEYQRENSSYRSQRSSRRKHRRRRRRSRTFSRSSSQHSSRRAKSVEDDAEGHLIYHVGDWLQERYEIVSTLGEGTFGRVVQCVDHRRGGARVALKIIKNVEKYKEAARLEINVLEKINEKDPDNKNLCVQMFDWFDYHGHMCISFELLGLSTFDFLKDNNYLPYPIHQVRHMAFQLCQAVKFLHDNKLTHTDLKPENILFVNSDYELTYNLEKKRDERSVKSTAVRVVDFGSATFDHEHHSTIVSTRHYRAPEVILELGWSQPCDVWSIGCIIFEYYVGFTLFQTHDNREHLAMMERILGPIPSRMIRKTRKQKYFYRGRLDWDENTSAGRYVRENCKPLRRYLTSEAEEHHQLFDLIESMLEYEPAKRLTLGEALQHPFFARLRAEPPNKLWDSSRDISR
The target is the same in assay [9]. As to conditions: at 1 µM.
The target of assay [10] is Dual specificity protein kinase CLK3 (Homo sapiens) (UniProt P49761). The conditions noted are these: at 0.1 µM.
Dual specificity protein kinase CLK3 (Homo sapiens), sequence (P49761 whole entry, looked up): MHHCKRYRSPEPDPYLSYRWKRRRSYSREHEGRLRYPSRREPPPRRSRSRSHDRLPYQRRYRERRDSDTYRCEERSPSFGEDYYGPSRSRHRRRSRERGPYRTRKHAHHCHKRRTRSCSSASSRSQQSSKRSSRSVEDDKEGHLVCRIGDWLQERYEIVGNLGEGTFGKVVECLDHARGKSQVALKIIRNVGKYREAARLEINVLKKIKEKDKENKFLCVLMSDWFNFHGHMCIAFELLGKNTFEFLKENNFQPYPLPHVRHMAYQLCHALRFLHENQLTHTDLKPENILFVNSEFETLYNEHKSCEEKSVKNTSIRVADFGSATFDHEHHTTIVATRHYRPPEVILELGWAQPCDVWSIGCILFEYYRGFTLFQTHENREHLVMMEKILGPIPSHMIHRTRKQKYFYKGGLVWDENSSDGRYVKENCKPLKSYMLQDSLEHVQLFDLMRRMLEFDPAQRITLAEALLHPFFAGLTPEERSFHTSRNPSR
Assay [11] shares this target. As to conditions: at 1 µM.
The target of assay [12] is Dual specificity tyrosine-phosphorylation-regulated kinase 1A (Homo sapiens) (UniProt Q13627). The conditions noted are these: at 0.1 µM.
Assay [13] has the same target. The conditions noted are these: at 1 µM.
Assay [14] has as its target Dual specificity tyrosine-phosphorylation-regulated kinase 1B (Homo sapiens) (UniProt Q9Y463). As to conditions: at 0.1 µM.
Assay [15] shares this target. As to conditions: at 1 µM.
The target of assay [16] is T1, Dual specificity tyrosine-phosphorylation-regulated kinase 2 (Homo sapiens) (UniProt Q92630).
T1 sequence (whole entry): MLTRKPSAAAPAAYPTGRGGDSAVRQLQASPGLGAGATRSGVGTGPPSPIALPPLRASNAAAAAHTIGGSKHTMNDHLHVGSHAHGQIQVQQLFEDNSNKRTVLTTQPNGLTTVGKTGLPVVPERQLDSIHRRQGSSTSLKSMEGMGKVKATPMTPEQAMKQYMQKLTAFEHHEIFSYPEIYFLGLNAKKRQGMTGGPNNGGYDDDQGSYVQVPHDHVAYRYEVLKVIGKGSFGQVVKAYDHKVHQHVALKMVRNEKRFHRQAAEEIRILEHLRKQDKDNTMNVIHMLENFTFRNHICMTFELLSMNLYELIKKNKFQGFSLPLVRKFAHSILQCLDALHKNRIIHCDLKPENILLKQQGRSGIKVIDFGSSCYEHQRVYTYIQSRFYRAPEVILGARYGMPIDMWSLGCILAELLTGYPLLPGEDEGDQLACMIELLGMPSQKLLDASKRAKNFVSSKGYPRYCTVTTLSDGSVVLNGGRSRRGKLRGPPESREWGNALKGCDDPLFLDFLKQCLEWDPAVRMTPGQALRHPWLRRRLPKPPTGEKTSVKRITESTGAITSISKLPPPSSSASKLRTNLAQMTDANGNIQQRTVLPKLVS
The conditions noted are these: at 0.1 µM.

The target in assay [17] is T1, Dual specificity tyrosine-phosphorylation-regulated kinase 2 (Homo sapiens). As to conditions: at 1 µM.
The target of assay [18] is Glycogen synthase kinase-3 alpha (Homo sapiens) (UniProt P49840). The conditions noted are these: at 0.1 µM.
Glycogen synthase kinase-3 alpha (Homo sapiens), sequence (P49840 2-483 limits assumed): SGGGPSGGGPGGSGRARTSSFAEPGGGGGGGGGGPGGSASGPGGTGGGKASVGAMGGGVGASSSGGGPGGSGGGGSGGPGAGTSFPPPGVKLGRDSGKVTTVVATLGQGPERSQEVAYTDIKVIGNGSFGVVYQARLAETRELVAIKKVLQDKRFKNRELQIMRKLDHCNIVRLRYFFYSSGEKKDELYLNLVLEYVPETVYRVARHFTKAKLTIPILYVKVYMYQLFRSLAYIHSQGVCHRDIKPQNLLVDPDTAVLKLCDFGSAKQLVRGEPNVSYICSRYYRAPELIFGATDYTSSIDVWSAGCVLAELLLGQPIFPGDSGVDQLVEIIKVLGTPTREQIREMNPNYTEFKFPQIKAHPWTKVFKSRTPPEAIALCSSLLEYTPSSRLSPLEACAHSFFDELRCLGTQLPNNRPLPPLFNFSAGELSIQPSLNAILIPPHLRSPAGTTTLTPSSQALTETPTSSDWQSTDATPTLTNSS
The target is the same in assay [19]. As to conditions: at 1 µM.
Assay [20] addresses Glycogen synthase kinase-3 beta (Homo sapiens) (UniProt P49841). The conditions noted are these: at 0.1 µM.

Cyclin-dependent kinase 6 (Homo sapiens), sequence (Q00534 whole entry): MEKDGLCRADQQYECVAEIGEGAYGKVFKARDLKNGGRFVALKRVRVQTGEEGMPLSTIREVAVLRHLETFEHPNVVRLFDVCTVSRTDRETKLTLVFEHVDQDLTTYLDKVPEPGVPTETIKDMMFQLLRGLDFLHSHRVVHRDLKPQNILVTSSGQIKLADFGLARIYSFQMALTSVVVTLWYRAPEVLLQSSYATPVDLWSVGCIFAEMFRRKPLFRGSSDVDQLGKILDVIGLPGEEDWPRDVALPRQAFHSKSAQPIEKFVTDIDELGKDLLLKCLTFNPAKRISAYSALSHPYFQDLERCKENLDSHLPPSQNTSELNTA
Glycogen synthase kinase-3 beta (Homo sapiens), sequence (P49841 whole entry, looked up): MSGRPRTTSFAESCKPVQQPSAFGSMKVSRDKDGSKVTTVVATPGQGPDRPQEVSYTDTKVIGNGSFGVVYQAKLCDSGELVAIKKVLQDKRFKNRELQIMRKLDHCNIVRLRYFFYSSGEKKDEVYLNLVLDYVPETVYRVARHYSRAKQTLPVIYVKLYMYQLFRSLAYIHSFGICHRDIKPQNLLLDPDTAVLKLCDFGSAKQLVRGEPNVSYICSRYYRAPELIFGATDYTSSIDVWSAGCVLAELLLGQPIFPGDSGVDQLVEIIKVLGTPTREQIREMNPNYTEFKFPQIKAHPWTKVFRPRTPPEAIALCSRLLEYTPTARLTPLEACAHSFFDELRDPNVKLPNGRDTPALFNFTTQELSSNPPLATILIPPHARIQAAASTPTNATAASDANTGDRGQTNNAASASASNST
CDK3/Cyclin E (Homo sapiens), sequence (P24864 whole entry, looked up): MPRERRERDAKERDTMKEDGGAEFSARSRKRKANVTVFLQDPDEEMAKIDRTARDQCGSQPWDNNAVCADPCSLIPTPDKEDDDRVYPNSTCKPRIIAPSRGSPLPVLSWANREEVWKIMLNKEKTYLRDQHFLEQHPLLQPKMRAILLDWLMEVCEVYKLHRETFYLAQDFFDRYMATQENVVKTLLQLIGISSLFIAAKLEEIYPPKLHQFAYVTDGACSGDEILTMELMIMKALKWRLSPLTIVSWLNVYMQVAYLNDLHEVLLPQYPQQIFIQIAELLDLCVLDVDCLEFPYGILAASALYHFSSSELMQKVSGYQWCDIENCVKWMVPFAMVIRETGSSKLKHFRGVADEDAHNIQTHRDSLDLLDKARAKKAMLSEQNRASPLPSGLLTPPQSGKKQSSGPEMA
CDK3/Cyclin E (Homo sapiens), sequence (Q00526 whole entry, looked up): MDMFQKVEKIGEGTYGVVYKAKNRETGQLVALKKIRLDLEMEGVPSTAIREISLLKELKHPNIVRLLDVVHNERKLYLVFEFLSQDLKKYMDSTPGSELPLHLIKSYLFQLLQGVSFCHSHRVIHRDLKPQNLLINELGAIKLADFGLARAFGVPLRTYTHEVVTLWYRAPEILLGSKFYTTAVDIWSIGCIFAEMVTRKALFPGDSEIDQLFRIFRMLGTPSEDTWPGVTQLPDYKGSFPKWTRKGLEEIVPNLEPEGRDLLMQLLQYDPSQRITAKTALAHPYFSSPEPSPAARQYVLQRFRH
Cyclin-dependent kinase 4 (Homo sapiens), sequence (P11802 whole entry): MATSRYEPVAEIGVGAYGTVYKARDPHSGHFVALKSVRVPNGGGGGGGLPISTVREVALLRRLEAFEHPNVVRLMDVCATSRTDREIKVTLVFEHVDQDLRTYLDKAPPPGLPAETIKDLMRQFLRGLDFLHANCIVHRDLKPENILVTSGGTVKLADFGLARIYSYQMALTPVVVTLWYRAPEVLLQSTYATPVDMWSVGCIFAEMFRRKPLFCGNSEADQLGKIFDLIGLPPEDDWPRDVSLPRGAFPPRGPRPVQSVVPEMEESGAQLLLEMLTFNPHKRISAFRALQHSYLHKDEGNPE
Dual specificity tyrosine-phosphorylation-regulated kinase 1B (Homo sapiens), sequence (Q9Y463 whole entry, looked up): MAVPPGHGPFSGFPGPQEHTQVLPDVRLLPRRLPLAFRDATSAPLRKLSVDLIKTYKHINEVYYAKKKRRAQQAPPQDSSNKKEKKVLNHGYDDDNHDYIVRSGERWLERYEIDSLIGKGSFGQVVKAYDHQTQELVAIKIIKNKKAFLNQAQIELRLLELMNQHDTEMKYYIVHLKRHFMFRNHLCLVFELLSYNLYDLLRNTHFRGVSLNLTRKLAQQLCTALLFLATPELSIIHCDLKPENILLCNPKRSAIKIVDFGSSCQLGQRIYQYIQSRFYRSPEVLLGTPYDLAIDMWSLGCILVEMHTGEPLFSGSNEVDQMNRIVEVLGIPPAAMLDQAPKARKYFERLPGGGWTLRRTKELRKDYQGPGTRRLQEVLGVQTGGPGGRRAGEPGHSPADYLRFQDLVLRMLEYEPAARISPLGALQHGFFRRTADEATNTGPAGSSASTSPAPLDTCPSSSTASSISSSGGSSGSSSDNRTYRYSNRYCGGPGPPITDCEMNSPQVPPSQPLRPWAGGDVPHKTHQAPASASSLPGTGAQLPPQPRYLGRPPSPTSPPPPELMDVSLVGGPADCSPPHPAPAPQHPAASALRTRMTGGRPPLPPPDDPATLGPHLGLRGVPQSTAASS

Take `Cc1ccc(C(=O)NC(C)C)cc1-c1ccc(C(=O)NCC2CC2)cc1`: the inhibition in [1] was -1.55%; in assay [2], -0.49%; in assay [3], 0.6%; in assay [4], 0.55%; in assay [5] it was 2.73%; in [6], -1.81%. In addition, the inhibition in assay [7] is -0.75%; in assay [8] it was -1.1%; in assay [9] it was -0.78%; in [10], -0.64%; in [11], 0.67%; in assay [12], 1.18%. In addition, the inhibition in [13] was 2.28%; in assay [14] it was 3.39%; in [15], 3.96%; in [16], -2.49%; in assay [17], -3.21%; in assay [18], 1.52%. Besides, the figures for the inhibition in assay [19] and in assay [20] were 3.31% and 1.46%, respectively.
`Fc1ccc(-c2ncn(C3CCNCC3)c2-c2ccnc(Oc3ccc(F)c(F)c3)n2)cc1`: the inhibition in assay [1] was -1.08%; in assay [2], 0.19%; in assay [3], 3.54%; in assay [4], 1.99%; in [5] it was 3.94%; in assay [6], -4.37%. In addition, the inhibition was -0.06% in assay [7]; 0.86% in assay [8]; -0.42% in [9]; -3.62% in assay [10]; -3.79% in [11]; -2.02% in [12]. In addition, the inhibition in assay [13] is -0.16%; in [14], -4.48%; in assay [15] it was -2.53%; in assay [16], 1.98%; in assay [17], 2.31%; in assay [18] it was 0.07%. Also, the results for the inhibition in [19] and in [20] were 2.94% and -0.48%, respectively.
`CN(C)CCOc1ccc(-c2cc(-c3ccc4c(c3)CCC4=NO)c(-c3ccncc3)o2)cc1`: the inhibition is -0.71% in assay [1]; -0.67% in assay [2]; 1.69% in assay [3]; 0.66% in assay [4]; 0.57% in assay [5]; -3.52% in [6]. Moreover, the inhibition in assay [7] was -0.6%; in assay [8], 0.73%; in assay [9] it was -1.28%; in [10], -0.3%; in [11], 1.91%; in [12] it was -1.28%. The inhibition in assay [13] was 0.21%; in assay [14], -1.57%; in assay [15] it was -1.47%; in assay [16], -1.36%; in assay [17], -2.61%; in assay [18], -0.52%. In addition, the inhibition in [19] was -0.36%; in [20], -0.79%.
As for `COc1ccc2ncn(-c3cc(O[C@H](C)c4ccccc4Cl)c(C(N)=O)s3)c2c1`, the inhibition is -2.98% in [1]; -2.27% in assay [2]; -0.19% in assay [3]; -3.87% in assay [4]; -2.17% in [5]; -3.71% in [6]. Further, the inhibition was -2.1% in assay [7]; 0.43% in assay [8]; 0.2% in assay [9]; -2.29% in [10]; -2.47% in assay [11]; -1.4% in assay [12]. The inhibition was 0.78% in assay [13]; -5.09% in assay [14]; -1.96% in assay [15]; 2.27% in [16]; 2.75% in [17]; -1.42% in assay [18]. The inhibition in [19] is 1.7%; in assay [20], -1.37%.
Consider `COc1ccc2cc(-c3c(-c4ccncc4)nc(-c4ccc([S+](C)[O-])cc4C)n3C)ccc2c1` (stereo not given), for which the inhibition in [1] amounted to 0.89%; in assay [2] it was 2.2%; in [3] it was 5.75%; in assay [4], 0.73%; in [5], 2.04%; in assay [6] it was 2.45%. Further, the inhibition came to 4.45% in assay [7]; 1.09% in [8]; 1.03% in assay [9]; 0.64% in [10]; 2.67% in assay [11]; 2% in [12]. In addition, the inhibition is 7.26% in assay [13]; 2.45% in assay [14]; 6.41% in assay [15]; -0.45% in assay [16]; 0% in assay [17]; 7.28% in [18]. The inhibition was determined as 15.4% in assay [19] and 5.99% in assay [20].
For the molecule `NCc1ccc(-n2c(-c3nonc3N)nc3cnccc32)cc1`, the inhibition was 6.36% in assay [1]; 5.03% in assay [2]; 10.2% in assay [3]; 4.76% in [4]; 11.9% in [5]; -0.37% in assay [6]. Besides, the inhibition worked out at 5.55% in assay [7]; 6.2% in assay [8]; 28.7% in [9]; 2.13% in [10]; 3.13% in assay [11]; 8.53% in [12]. In addition, the inhibition in assay [13] was determined as 37.5%; in [14], 5.66%; in [15], 36.4%; in assay [16] it was 3.41%; in assay [17] it was 4.54%; in assay [18], 25.6%. The inhibition was determined as 67% in assay [19] and 18.1% in assay [20].
On to `NC(=O)c1cc(-c2ccc(F)cc2)cc(-c2ccncc2)c1N`, for which the inhibition in [1] is -2.25%; in assay [2] it was 4.11%; in [3], 2.25%; in assay [4], -0.26%; in assay [5], -1.83%; in [6], 0.37%. The inhibition in assay [7] was -0.58%; in [8] it was 0.69%; in assay [9], 1.24%; in assay [10] it was 1.01%; in [11], 0.95%; in assay [12], 1.07%. For the same molecule, the inhibition in assay [13] is 3.02%; in assay [14], -0.78%; in assay [15], -1.19%; in assay [16] it was 3.58%; in [17] it was 5.04%; in [18], 1.24%. The inhibition in assay [19] was 1.03%; in assay [20], 0.05%.

What is called inhibition is the change of the read-out against control, counted positive when it falls.
